# Source: the supplement of paper PMC9794691
# How the values were obtained:
# H1975 [1] = assay: area under confluence curve of compound monotherapy; compare to DMSO control AUC of the same experiment (AUC (confluence x time, arbitrary)); settings: 1000 nM; DMSO control AUC in same experiment: 15857
# In short: (§1)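 EGFR-mutant adenocarcinoma lines (RPMI 1640, 10% FBS, 37 °C, 5% CO2) were seeded at 20,000–30,000 cells/well in 48-well plates and next day given test compound alone at one dose (highest with <50% parental inhibition, or 1 uM), refreshed after PBS washes every 3–4 days, then drug-free from DTP stage (10–21 days). IncuCyte confluence was tracked until EGFR-inhibitor-only wells regrew. Area under the confluence curve came from Prism (median of triplicates where run), beside same-experiment vehicle AUC.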
# HCC2279 [2] = assay: as above; settings: 1000 nM; DMSO control AUC in same experiment: 14404
# In short: as §1
# HCC2935 [3] = assay: as above; settings: 1000 nM; DMSO control AUC in same experiment: 19215
# In short: as §1
# HCC4006 [4] = assay: as above; settings: 1000 nM; DMSO control AUC in same experiment: 18415
# In short: as §1
# HCC827 [5] = assay: as above; settings: 1000 nM; DMSO control AUC in same experiment: 21320
# In short: as §1
# II-18 [6] = assay: as above; settings: 1000 nM; DMSO control AUC in same experiment: 11834
# In short: as §1
# PC9 = assay: area under confluence curve of osimertinib + compound combination regimen (DTP regrowth); compare to osimertinib-only DTP control AUC of the same experiment (AUC (confluence x time, arbitrary))
# In short: (§2)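 The area under the IncuCyte confluence–time curve, calculated in Prism and taken as the median of triplicates where available, is the value reported. It was measured in EGFR-mutant NSCLC lines that received the EGFR inhibitor either alone, followed by a test compound, or together with a fixed-dose test compound until the persister stage (10–21 days) and then drug-free medium. Medium was refreshed every 3–4 days until the inhibitor-only wells were confluent again.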
# H1975 [7] = assay: as above
# In short: as §2
# HCC2279 [8] = assay: as above
# In short: as §2
# HCC2935 [9] = assay: as above
# In short: as §2
# HCC4006 [10] = assay: as above
# In short: as §2
# HCC827 [11] = assay: as above
# In short: as §2
# II-18 [12] = assay: as above
# In short: as §2
smiles,measurement,setting,value
O=C(c1cc(Cc2n[nH]c(=O)c3ccccc23)ccc1F)N1CCN(C(=O)C2CC2)CC1 [Olaparib],area under confluence curve,H1975 [1],12200
same,area under confluence curve,HCC2279 [2],14700
same,area under confluence curve,HCC2935 [3],20800
same,area under confluence curve,HCC4006 [4],19900
same,area under confluence curve,HCC827 [5],20700
same,area under confluence curve,II-18 [6],10800
Cc1onc(C(=O)N2CCN(C(c3ccc(Cl)cc3)c3ccc(Cl)cc3)CC2)c1[N+](=O)[O-] + C=CC(=O)Nc1cc(Nc2nccc(-c3cn(C)c4ccccc34)n2)c(OC)cc1N(C)CCN(C)C [osimertinib],area under confluence curve,"PC9; test compound dose 1000 nM, dosing schedule: sequential, osimertinib-only DTP control AUC in same experiment: 8716, DMSO control AUC in same experiment: 45737",823
same,area under confluence curve,"PC9; test compound dose 1000 nM, dosing schedule: upfront, osimertinib-only DTP control AUC in same experiment: 11096, DMSO control AUC in same experiment: 45737",19300
Cn1cc(CNCC2CCN(c3ncc(C(=O)NO)cn3)CC2)c2ccccc21 [Quisinostat] + C=CC(=O)Nc1cc(Nc2nccc(-c3cn(C)c4ccccc34)n2)c(OC)cc1N(C)CCN(C)C [osimertinib],area under confluence curve,"H1975 [7]; test compound dose 10 nM, dosing schedule: sequential, osimertinib-only DTP control AUC in same experiment: 15943, DMSO control AUC in same experiment: 20657",1750
same,area under confluence curve,"H1975 [7]; test compound dose 10 nM, dosing schedule: upfront, osimertinib-only DTP control AUC in same experiment: 27804, DMSO control AUC in same experiment: 20657",5730
same,area under confluence curve,"HCC2279 [8]; test compound dose 10 nM, dosing schedule: sequential, osimertinib-only DTP control AUC in same experiment: 20224, DMSO control AUC in same experiment: 29252",6370
same,area under confluence curve,"HCC2279 [8]; test compound dose 10 nM, dosing schedule: upfront, osimertinib-only DTP control AUC in same experiment: 43517, DMSO control AUC in same experiment: 29252",12400
same,area under confluence curve,"HCC2935 [9]; test compound dose 10 nM, dosing schedule: sequential, osimertinib-only DTP control AUC in same experiment: 6271, DMSO control AUC in same experiment: 13875",6600
same,area under confluence curve,"HCC2935 [9]; test compound dose 10 nM, dosing schedule: upfront, osimertinib-only DTP control AUC in same experiment: 10360, DMSO control AUC in same experiment: 13875",6240
same,area under confluence curve,"HCC4006 [10]; test compound dose 10 nM, dosing schedule: sequential, osimertinib-only DTP control AUC in same experiment: 21234, DMSO control AUC in same experiment: 16638",5480
same,area under confluence curve,"HCC4006 [10]; test compound dose 10 nM, dosing schedule: upfront, osimertinib-only DTP control AUC in same experiment: 19238, DMSO control AUC in same experiment: 16638",4030
same,area under confluence curve,"HCC827 [11]; test compound dose 10 nM, dosing schedule: sequential, osimertinib-only DTP control AUC in same experiment: 8266, DMSO control AUC in same experiment: 27404",2780
same,area under confluence curve,"HCC827 [11]; test compound dose 10 nM, dosing schedule: upfront, osimertinib-only DTP control AUC in same experiment: 13929, DMSO control AUC in same experiment: 27404",4260
same,area under confluence curve,"II-18 [12]; test compound dose 10 nM, dosing schedule: sequential, osimertinib-only DTP control AUC in same experiment: 21122, DMSO control AUC in same experiment: 7080",426
same,area under confluence curve,"II-18 [12]; test compound dose 10 nM, dosing schedule: upfront, osimertinib-only DTP control AUC in same experiment: 22894, DMSO control AUC in same experiment: 7080",19200
same,area under confluence curve,"PC9; test compound dose 10 nM, dosing schedule: sequential, osimertinib-only DTP control AUC in same experiment: 10175, DMSO control AUC in same experiment: 27958",2060
same,area under confluence curve,"PC9; test compound dose 10 nM, dosing schedule: sequential, osimertinib-only DTP control AUC in same experiment: 13992, DMSO control AUC in same experiment: 30002",4770
same,area under confluence curve,"PC9; test compound dose 10 nM, dosing schedule: sequential, osimertinib-only DTP control AUC in same experiment: 14708, DMSO control AUC in same experiment: 21341",2700
same,area under confluence curve,"PC9; test compound dose 10 nM, dosing schedule: upfront, osimertinib-only DTP control AUC in same experiment: 16134, DMSO control AUC in same experiment: 27958",1380
same,area under confluence curve,"PC9; test compound dose 10 nM, dosing schedule: upfront, osimertinib-only DTP control AUC in same experiment: 21313, DMSO control AUC in same experiment: 21341",6010
same,area under confluence curve,"PC9; test compound dose 10 nM, dosing schedule: upfront, osimertinib-only DTP control AUC in same experiment: 22377, DMSO control AUC in same experiment: 30002",4720
C[C@@H](Oc1cc(-c2cnn(C3CCNCC3)c2)cnc1N)c1c(Cl)ccc(F)c1Cl [Crizotinib] + C=CC(=O)Nc1cc(Nc2nccc(-c3cn(C)c4ccccc34)n2)c(OC)cc1N(C)CCN(C)C [osimertinib],area under confluence curve,"H1975 [7]; test compound dose 1000 nM, dosing schedule: sequential, osimertinib-only DTP control AUC in same experiment: 22968, DMSO control AUC in same experiment: 15857",9770
same,area under confluence curve,"H1975 [7]; test compound dose 1000 nM, dosing schedule: upfront, osimertinib-only DTP control AUC in same experiment: 27164, DMSO control AUC in same experiment: 15857",9330
same,area under confluence curve,"HCC2279 [8]; test compound dose 1000 nM, dosing schedule: sequential, osimertinib-only DTP control AUC in same experiment: 26096, DMSO control AUC in same experiment: 14404",23100
same,area under confluence curve,"HCC2279 [8]; test compound dose 1000 nM, dosing schedule: upfront, osimertinib-only DTP control AUC in same experiment: 33120, DMSO control AUC in same experiment: 14404",32900
same,area under confluence curve,"HCC2935 [9]; test compound dose 1000 nM, dosing schedule: sequential, osimertinib-only DTP control AUC in same experiment: 22314, DMSO control AUC in same experiment: 19215",21400
same,area under confluence curve,"HCC2935 [9]; test compound dose 1000 nM, dosing schedule: upfront, osimertinib-only DTP control AUC in same experiment: 29846, DMSO control AUC in same experiment: 19215",33400
same,area under confluence curve,"HCC4006 [10]; test compound dose 1000 nM, dosing schedule: sequential, osimertinib-only DTP control AUC in same experiment: 12791, DMSO control AUC in same experiment: 18415",12500
same,area under confluence curve,"HCC4006 [10]; test compound dose 1000 nM, dosing schedule: upfront, osimertinib-only DTP control AUC in same experiment: 17269, DMSO control AUC in same experiment: 18415",13000
same,area under confluence curve,"HCC827 [11]; test compound dose 1000 nM, dosing schedule: sequential, osimertinib-only DTP control AUC in same experiment: 15330, DMSO control AUC in same experiment: 21320",10400
same,area under confluence curve,"HCC827 [11]; test compound dose 1000 nM, dosing schedule: upfront, osimertinib-only DTP control AUC in same experiment: 20798, DMSO control AUC in same experiment: 21320",15000
same,area under confluence curve,"II-18 [12]; test compound dose 1000 nM, dosing schedule: sequential, osimertinib-only DTP control AUC in same experiment: 8624, DMSO control AUC in same experiment: 11834",1450
same,area under confluence curve,"II-18 [12]; test compound dose 1000 nM, dosing schedule: upfront, osimertinib-only DTP control AUC in same experiment: 10856, DMSO control AUC in same experiment: 11834",10800
same,area under confluence curve,"PC9; test compound dose 1000 nM, dosing schedule: sequential, osimertinib-only DTP control AUC in same experiment: 15001, DMSO control AUC in same experiment: 22064",8360
same,area under confluence curve,"PC9; test compound dose 1000 nM, dosing schedule: upfront, osimertinib-only DTP control AUC in same experiment: 24924, DMSO control AUC in same experiment: 22064",7510
Cc1cc(N2C[C@@H](C)N[C@@H](C)C2)ncc1-c1ccc(-c2nc3c(ccn3C)c(=O)[nH]2)cc1 + C=CC(=O)Nc1cc(Nc2nccc(-c3cn(C)c4ccccc34)n2)c(OC)cc1N(C)CCN(C)C [osimertinib],area under confluence curve,"H1975 [7]; test compound dose 1000 nM, dosing schedule: sequential, osimertinib-only DTP control AUC in same experiment: 15943, DMSO control AUC in same experiment: 20657",12600
same,area under confluence curve,"H1975 [7]; test compound dose 1000 nM, dosing schedule: upfront, osimertinib-only DTP control AUC in same experiment: 27804, DMSO control AUC in same experiment: 20657",11600
same,area under confluence curve,"HCC2279 [8]; test compound dose 1000 nM, dosing schedule: sequential, osimertinib-only DTP control AUC in same experiment: 15997, DMSO control AUC in same experiment: 40085",7150
same,area under confluence curve,"HCC2279 [8]; test compound dose 1000 nM, dosing schedule: upfront, osimertinib-only DTP control AUC in same experiment: 28057, DMSO control AUC in same experiment: 40085",4140
same,area under confluence curve,"HCC2935 [9]; test compound dose 1000 nM, dosing schedule: sequential, osimertinib-only DTP control AUC in same experiment: 7139, DMSO control AUC in same experiment: 15413",3770
same,area under confluence curve,"HCC2935 [9]; test compound dose 1000 nM, dosing schedule: upfront, osimertinib-only DTP control AUC in same experiment: 19044, DMSO control AUC in same experiment: 15413",6190
same,area under confluence curve,"HCC4006 [10]; test compound dose 1000 nM, dosing schedule: sequential, osimertinib-only DTP control AUC in same experiment: 14882, DMSO control AUC in same experiment: 10921",6450
same,area under confluence curve,"HCC4006 [10]; test compound dose 1000 nM, dosing schedule: upfront, osimertinib-only DTP control AUC in same experiment: 18913, DMSO control AUC in same experiment: 10921",7770
same,area under confluence curve,"HCC827 [11]; test compound dose 1000 nM, dosing schedule: sequential, osimertinib-only DTP control AUC in same experiment: 18675, DMSO control AUC in same experiment: 48895",2580
same,area under confluence curve,"HCC827 [11]; test compound dose 1000 nM, dosing schedule: upfront, osimertinib-only DTP control AUC in same experiment: 25542, DMSO control AUC in same experiment: 48895",7720
same,area under confluence curve,"II-18 [12]; test compound dose 1000 nM, dosing schedule: sequential, osimertinib-only DTP control AUC in same experiment: 21122, DMSO control AUC in same experiment: 7080",1300
same,area under confluence curve,"II-18 [12]; test compound dose 1000 nM, dosing schedule: upfront, osimertinib-only DTP control AUC in same experiment: 22894, DMSO control AUC in same experiment: 7080",1140
